Data as given in the supplement of paper PMC12582362.
Counter-ions that a name gives are not always drawn. The whole screen tested about 1,500 compounds, of which about 30 (2%) showed activity. What follows is part of a selection rich in actives, with near analogues and random picks from the rest. A number with no mark means an inactive call.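 How the source made its calls: active = robust z-score below -2; a few such results were not called.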

Tested on: optoTopBP1 Flp-In 293 T-REx (HEK293) cells
Experiment: light-induced TopBP1 condensate (nuclear foci) count, plate-normalised robust z-score vs non-control wells; higher = more TopBP1 condensates (negative = condensation inhibitor), active = hit call of the paper
Settings: 10 µM; incubation time 2 h

SMILES	light-induced TopBP1 condensate (z-score)
COc1cc([S+](C)[O-])ccc1-c1nc2cccnc2[nH]1 (centres undefined) [Sulmazole]	1.19
COC(=O)Nc1nc2cc(C(=O)c3ccccc3)ccc2[nH]1 [Mebendazole]	-1.07
CN1CCC(=C2c3ccccc3Sc3ccccc32)CC1 [Pimethixene maleate]	-1.21
CC(=O)N[C@H]1[C@H]([C@H](O)[C@H](O)CO)OC(C(=O)O)=C[C@@H]1NC(=N)N [Zanamivir]	-0.513
O=C(c1cc(O)c(O)c(O)c1)c1ccc(O)c(O)c1O [Exifone]	0.683
Nc1ccn([C@@H]2O[C@H](CO)[C@@H](O)C2(F)F)c(=O)n1 [Gemcitabine]	-2.33 (active)
CC[N+](C)(CC)CCOC(=O)C1c2ccccc2Oc2ccccc21 [Methantheline bromide]	0.691
C=C1C[C@H]2[C@@H]3C=C(C)C4=CC(=O)CC[C@]4(C)[C@H]3CC[C@]2(C)[C@@]1(OC(C)=O)C(C)=O [Melengestrol acetate]	-0.246
CN(C)[C@@H]1C(O)=C(C(=O)NCNCCCC[C@H](N)C(=O)O)C(=O)[C@@]2(O)C(O)=C3C(=O)c4c(O)cccc4[C@@](C)(O)[C@H]3C[C@@H]12 [Lymecycline]	0.0668
CC=CC(=O)N(CC)c1ccccc1C [Crotamiton]	-1.09
COCC(=O)O[C@]1(CCN(C)CCCc2nc3ccccc3[nH]2)CCc2cc(F)ccc2[C@@H]1C(C)C [Mibefradil]	-2.07 (active)
CC(COc1ccccc1)NN (centres undefined) [Phenoxypropazine dihydrochloride]	0.724
CC(C)[C@H]1CC[C@H](C(=O)N[C@H](Cc2ccccc2)C(=O)O)CC1 [Nateglinide]	-0.706
CC(C)(C)C(=O)OCOC(=O)[C@@H]1N2C(=O)[C@@H](/N=C/N3CCCCCC3)[C@H]2SC1(C)C [Pivmecillinam hydrochloride]	0.64
CC(NCCC(c1ccccc1)c1ccccc1)c1ccccc1 (centres undefined) [Fendiline hydrochloride]	-2.06 (active)
Cc1nc2ccccc2n1Cc1ccc(Cl)cc1 [Chlormidazole]	-0.19
O=C(Oc1cccc2cccnc12)c1ccccc1 [Benzoxiquine]	-0.428
CC[C@H]1OC(=O)[C@H](C)[C@@H](O[C@H]2C[C@@](C)(OC)[C@@H](O)[C@H](C)O2)[C@H](C)[C@@H](O[C@@H]2O[C@H](C)C[C@H](N(C)C)[C@H]2O)[C@](C)(O)C[C@@H](C)/C(=N\OCOCCOC)[C@H](C)[C@@H](O)[C@]1(C)O [Roxithromycin]	0.222
O=C1OCCN1/N=C/c1ccc([N+](=O)[O-])o1 [Furazolidone]	-0.718
O=C(O)c1cc(/N=N/c2ccc(S(=O)(=O)Nc3ccccn3)cc2)ccc1O [Sulfasalazine]	-0.0783

SMILES	light-induced TopBP1 condensate (z-score)
CC(=O)[C@@]1(O)CC[C@H]2[C@@H]3C[C@H](C)C4=CC(=O)C=C[C@]4(C)[C@@]3(F)[C@@H](O)C[C@@]21C [Fluorometholone]	-0.232
N#C/C(=C1/SCC(c2ccccc2Cl)S1)n1ccnc1 (centres undefined) [Lanoconazole]	0.321
Cn1ccnc1S [Methimazole]	-0.456
COc1cc(N)cn[n+]1-c1ccccc1 [Amezinium metilsulfate]	0.428
OCCN1CCN(CC/C=C2/c3ccccc3Sc3ccc(Cl)cc32)CC1 [Zuclopenthixol dihydrochloride]	-0.966
CCCCCCCCCCCCCCCC[N+](C)(C)CCN(Cc1ccc(OC)cc1)c1ncccn1 [Thonzonium bromide]	-2.49 (active)
CNCC[C@@H](Oc1ccccc1C)c1ccccc1 [Tomoxetine hydrochloride]	-1.4
CO/N=C(\C(=O)N[C@@H]1C(=O)N2C(C(=O)OC(C)OC(C)=O)=C(COC(N)=O)CS[C@H]12)c1ccco1 (some centres undefined) [Cefuroxime axetil]	-0.531
Oc1ccc(OCc2ccccc2)cc1 [Monobenzone]	-2.29 (active)
CC[C@H]1OC(=O)[C@H](C)[C@@H](O[C@H]2C[C@@](C)(OC)[C@@H](O)[C@H](C)O2)[C@H](C)[C@@H](O[C@@H]2O[C@H](C)C[C@H](N(C)C)[C@H]2O)[C@](C)(O)C[C@@H](C)C(=O)[C@H](C)[C@@H](O)[C@]1(C)O [Erythromycin]	-0.359
CCCNC(C)(C)C(=O)Nc1ccccc1C [Quatacaine]	-0.106
COc1ccc(CN(CCN(C)C)c2ccccn2)cc1 [Pyrilamine maleate]	-1.49
Nc1nc(=S)c2ncn([C@@H]3O[C@H](CO)[C@@H](O)[C@H]3O)c2[nH]1 [Thioguanosine]	1.17
CCOc1ccccc1OCCN[C@H](C)Cc1ccc(OC)c(S(N)(=O)=O)c1 [(R)-Tamsulosin hydrochloride]	0.258
Cc1nccn1CC1CCc2c(c3ccccc3n2C)C1=O (centres undefined) [Ondansetron Hydrochloride]	1.05
CNCCCC12CCC(c3ccccc31)c1ccccc12 [Maprotiline hydrochloride]	-0.0912
CSc1nc2cc(Cl)c(Oc3cccc(Cl)c3Cl)cc2[nH]1 [Triclabendazole]	-2.43 (active)
C[C@H]1O[C@@H](O[C@H]2[C@@H](O)C[C@H](O[C@H]3[C@@H](O)C[C@H](O[C@H]4CC[C@@]5(C)[C@H](CC[C@@H]6[C@@H]5C[C@@H](O)[C@]5(C)[C@@H](C7=CC(=O)OC7)CC[C@]65O)C4)O[C@@H]3C)O[C@@H]2C)C[C@H](O)[C@@H]1O [Digoxin]	-2.42 (active)
O=C1c2c(O)cccc2Cc2cccc(O)c21 [Anthralin]	-0.589
CN[C@@H]1[C@H](O)[C@H](NC)[C@H]2O[C@@]3(O)C(=O)C[C@@H](C)O[C@H]3O[C@@H]2[C@H]1O [Spectinomycin dihydrochloride]	0.546

SMILES	light-induced TopBP1 condensate (z-score)
C=C(NC(=O)C(=C)NC(=O)c1csc(C2=N[C@@H]3c4csc(n4)[C@H]4NC(=O)c5csc(n5)[C@H]([C@](C)(O)[C@@H](C)O)NC(=O)[C@H]5CSC(=N5)/C(=C/C)NC(=O)[C@H]([C@@H](C)O)NC(=O)c5csc(n5)[C@]3(CC2)NC(=O)[C@H](C)NC(=O)C(=C)NC(=O)[C@H](C)NC(=O)[C@H]([C@@H](C)CC)N[C@@H]2C=Cc3c([C@H](C)O)cc(nc3[C@H]2O)C(=O)O[C@@H]4C)n1)C(N)=O [Thiostrepton]	-3.34 (active)
O=C1[C@H]2CCCC[C@H]2C(=O)N1CCCCN1CCN(c2nsc3ccccc23)CC1 [Perospirone]	-0.904
CC(C)(S)C(N)C(=O)O (racemic) [D,L-Penicillamine]	1.98
CC(N)C12CC3CC(CC(C3)C1)C2 (centres undefined) [Rimantadine Hydrochloride]	-0.685
Cc1cccc(C)c1OCC(=O)N[C@@H](Cc1ccccc1)[C@@H](O)C[C@H](Cc1ccccc1)NC(=O)[C@H](C(C)C)N1CCCNC1=O [Lopinavir]	0.599
CC(COc1ccccc1)NC(C)C(O)c1ccc(O)cc1 (centres undefined) [Isoxsuprine hydrochloride]	-0.14
CC(=O)O[C@H]1C[C@@H]2CC[C@@H]3[C@H](CC[C@@]4(C)[C@H]3C[C@H]([N+]3(C)CCCCC3)[C@@H]4OC(C)=O)[C@@]2(C)C[C@@H]1N1CCCCC1 [Vecuronium bromide]	0.392
COc1cc(C(=O)NCc2ccc(OCCN(C)C)cc2)cc(OC)c1OC [Trimethobenzamide hydrochloride]	-0.218
C=CCOc1ccc(CC(=O)O)cc1Cl [Alclofenac]	0.0679
COc1ccc(C2C(=O)c3ccccc3C2=O)cc1 [Anisindione]	0.789
CC(=O)OCC(=O)[C@@]12N=C(C)O[C@@H]1C[C@H]1[C@@H]3CCC4=CC(=O)C=C[C@]4(C)[C@H]3[C@@H](O)C[C@@]12C [Deflazacort]	-0.182
COC(=O)C1=C(C)NC(C)=C(C(=O)O[C@H]2CCN(Cc3ccccc3)C2)[C@H]1c1cccc([N+](=O)[O-])c1 [Barnidipine Hydrochloride]	-1.06
CC(C)(C)NC[C@H](O)COc1ccccc1C1CCCC1 [Penbutolol sulfate]	-0.793
OC(c1cc(C(F)(F)F)nc2c(C(F)(F)F)cccc12)C1CCCCN1 (centres undefined) [Mefloquine hydrochloride]	-1.69
C[C@H](NCc1ccc(OCc2cccc(F)c2)cc1)C(N)=O [Safinamide]	-0.127
O=C(Cn1cnnn1)N[C@@H]1C(=O)N2C(C(=O)O)=C(CSc3nncs3)CS[C@H]12 [Ceftezole]	-0.707
O=C(NCCCN1CCOCC1)c1ccc(Cl)cc1 [Eprobemide]	0.149
CC(=O)OCC(=O)[C@@]1(O)CC[C@H]2[C@@H]3CCC4=CC(=O)C=C[C@]4(C)[C@@]3(F)[C@@H](O)C[C@@]21C [Isoflupredone acetate]	0.491
N[C@H](Cc1ccccc1)C(=O)O [D-phenylalanine]	-1.1
